Results filed as inconclusive are left out. Entries that show only a call come without a potency. Unmarked numbers belong to inactive results. The source made the active and inactive calls. The call rests on the fitted dose curve; in most records, active means well fitted inhibition curve with a large enough effect in the repeat runs; inconclusive means weak or mixed curves; inactive means no such curve, though single readings can be large or run the other way.
Potency means the concentration at half of the fitted maximal effect.

Chain of Cytochrome P450 2D6 (Homo sapiens) (P10635 whole entry, looked up): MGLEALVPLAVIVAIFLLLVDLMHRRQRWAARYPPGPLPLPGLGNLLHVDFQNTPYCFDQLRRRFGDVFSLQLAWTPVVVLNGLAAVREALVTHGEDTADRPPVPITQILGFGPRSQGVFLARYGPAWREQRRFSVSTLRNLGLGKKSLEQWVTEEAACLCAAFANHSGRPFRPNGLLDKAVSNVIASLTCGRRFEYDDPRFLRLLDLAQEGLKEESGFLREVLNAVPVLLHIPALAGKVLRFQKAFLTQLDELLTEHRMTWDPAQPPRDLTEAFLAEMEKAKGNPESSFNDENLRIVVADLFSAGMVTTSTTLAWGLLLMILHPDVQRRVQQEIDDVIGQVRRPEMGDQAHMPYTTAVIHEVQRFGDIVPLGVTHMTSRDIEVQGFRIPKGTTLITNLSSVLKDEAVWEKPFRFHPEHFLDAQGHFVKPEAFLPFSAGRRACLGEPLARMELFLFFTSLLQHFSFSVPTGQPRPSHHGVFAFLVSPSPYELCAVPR

This assay deals with Cytochrome P450 2D6 (Homo sapiens) (UniProt P10635). Nature of the assay: Cytochrome P450 Family 2 Subfamily D Member 6 (CYP2D6) small molecule antagonists: luciferase reporter qHTS assay (AID 1671196). Further: nearly all actives have a fitted effect of over 50% in size. Particulars: P450-Glo CYP2D6 enzyme assay, luciferin luminescence, 1 h; series mostly up to 115 µM. In outline:
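Quantitative HTS of Tox21 chemicals against CYP2D6 using a luminescent proluciferin substrate. After NADPH addition, 1 h room-temperature reaction; luminescence recorded 20 min post detection reagent.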
Take `C=CCc1cc(S(=O)(=O)c2ccc(O)c(CC=C)c2)ccc1O`: the Potency was 6.33 µM (active).

Take `Cc1cccc2c1ccc1ccccc12`: the Potency entry is “inactive”.

Consider `O=C1OC(O)C(C(Cl)Cl)=C1Cl` (stereo not drawn), for which the Potency result is “inactive”.

Regarding `CCOc1nc(F)cc2nc(S(=O)(=O)Nc3c(Cl)cccc3C(=O)OC)nn12`, the Potency entry was “inactive”.

Take `C=CC(=O)OCCOC1C2CCC1C1CC=CC12` (stereo not drawn): the activity change, negative = inhibition was -35.4% [at 23.6 µM].

With `Nc1cc([N+](=O)[O-])cc(Cl)c1O`, the Potency entry was “inactive”.

On to `Nc1ccc(F)c([N+](=O)[O-])c1`, for which the Potency entry is “inactive”.

With `C=C(C)CCO`, the Potency result is “inactive”.

Regarding `Cc1ccc(N=Nc2c(O)ccc3ccccc23)c(C)c1`, the Potency was 17.4 µM (active).

With `CCCCC/C=C\C=C\C(=O)OCC`, the Potency is 46.7 µM (active).

On to `C=Cc1ccncc1`, for which the Potency entry is “inactive”.

`Cc1c[nH]c(=O)[nH]c1=O`: the Potency entry was “inactive”.

With `C/C(=N\[Si](C)(C)C)O[Si](C)(C)C`, the Potency result is “inactive”.

Take `CC(C=O)c1ccccc1` (stereo not drawn): the Potency result is “inactive”.

For `O=C1CCC/C=C\CCCCCCCCCC1`, the Potency result is “inactive”.

`CN1CCN(CCCN2c3ccccc3Sc3ccc(Cl)cc32)CC1`: the Potency is 0.275 µM (active).

`CC(C)(C)c1cc(CCC(=O)OCCSCCOC(=O)CCc2cc(C(C)(C)C)c(O)c(C(C)(C)C)c2)cc(C(C)(C)C)c1O`: the Potency entry is “inactive”.

Consider `COC(=O)c1ccc([N+](=O)[O-])cc1`, for which the Potency result was “inactive”.

`Nc1ccc(Cl)c([N+](=O)[O-])c1`: the Potency entry is “inactive”.

As to `CCCCCCCCCCCCN1CCCC1=O`, the Potency entry is “inactive”.

Consider `CCCCCCCCOC(=O)c1cc(O)c(O)c(O)c1`, for which the Potency is 11.2 µM (active).

For `CCN(CC)c1ccc(C=O)cc1`, the Potency result is “inactive”.

For `Nc1ccc2c(S(=O)(=O)O)cccc2c1S(=O)(=O)O`, the Potency result is “inactive”.

Source of the values: PubChem BioAssay (Tox21).
